Inhibition data for seven compounds are collected here from ChEMBL document CHEMBL4513155, “CO-ADD screening of University of Sydney (Australia) compounds” (2021).

Entries with a potency or affinity are not part of this list.

One assay relates to Staphylococcus aureus. As to conditions: Concentration 32 ug.mL-1; ASSAY_TEST Inhibition of Bacterial Growth; detection method Absorption (OD600); MEDIA CAMHB; plate type 384well; NBS; CORNING #3640; time 18 hr.
A further assay deals with Escherichia coli. As to conditions: Concentration 32 ug.mL-1; ASSAY_TEST Inhibition of Bacterial Growth; detection method Absorption (OD600); MEDIA CAMHB; plate type 384well; NBS; CORNING #3640; time 18 hr.

On to `COC(COc1cncc2nnc(-c3ccc(C#N)cc3)n12)c1ccc(F)c(F)c1` (centres undefined), for which the figures for the Inhibition in the assay with Staphylococcus aureus and in the assay with Escherichia coli were -4.85% and 2.52%, respectively.

`O.O=C1c2cccc3c(-n4cc(CN5CCCNCCN(Cc6cn(-c7ccc8c9c(cccc79)C(=O)N(CCCO)C8=O)nn6)CCCNCC5)nn4)ccc(c23)C(=O)N1CCCO.[Cl-].[Cl-].[Zn+2]`: the Inhibition with Staphylococcus aureus came out at 7.81%; with Escherichia coli, 6.15%.

In the case of `CCN1C(=O)c2cccc3c(-c4cn(CCN5CCCNCCN(CCn6cc([C@]7(O)CC[C@H]8[C@@H]9CCc%10cc(O)ccc%10[C@H]9CC[C@@]87C)nn6)CCCNCC5)nn4)ccc(c23)C1=O.OCCN1CCN(CCCN2c3ccccc3Sc3ccc(Cl)cc32)CC1.[O-][Cl+3]([O-])([O-])[O-].[O-][Cl+3]([O-])([O-])[O-].[Zn+2]`, the Inhibition in the assay on Staphylococcus aureus turned out to be 38.05%; with Escherichia coli, 0.56%.

Take `Fc1ccc(CCOc2cncc3nnc(-c4ccc(C(F)(F)F)nc4)n23)cc1F`: the Inhibition in the assay on Staphylococcus aureus turned out to be 6.53%; in the assay with Escherichia coli it was 1.6%.

Turning to `Fc1ccc(CCOc2cncc3nnc(-c4ccc(Cl)cc4)n23)cc1F`, the Inhibition in the assay on Staphylococcus aureus is given as -7.02%; in the assay with Escherichia coli it was -0.47%.

`CN(C)C(COc1cncc2nnc(-c3ccc(C#N)cc3)n12)c1ccc(F)c(F)c1` (centres undefined): the Inhibition is reported as -0.93% in the assay with Staphylococcus aureus and 3.93% in the assay with Escherichia coli.

With `N#Cc1ccc(-c2nnc3cncc(OCC(O)c4ccc(F)c(F)c4)n23)cc1` (centres undefined), the Inhibition was -3.19% in the assay on Staphylococcus aureus and 2.25% with Escherichia coli.
